Results taken from PubChem BioAssay AID1159580 (chemical genetic matrix, 2015).
Hit rate of the full screen: of about 5,500 compounds, about 2,000 (36%) were called active. Another 18% or so got no clear call; they are omitted. Cut-off read from the data, not from the text of the source: active = normalized growth mostly below about 0.91 (no sharp cut-off); inconclusive = no clear call, values can overlap the other calls; inactive = mostly above about 0.92. The list shows a part of the results.

Assay: chemical genetic growth profiling, strain panel (AID 1159580);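 note: tested at 20 µM; growth read once vehicle control cultures reached saturation at 30 °C; 1 = growth at the plate median or of vehicle wells; lower values mean less growth of the strain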
Settings: growth OD

Measured: normalized growth

O=C(Cc1cccs1)NC1C(=O)N2C(C(=O)[O-])=C(C[n+]3ccccc3)CSC12 (stereo unspecified)
inactive: S. cerevisiae deletion strains, locus YJR075W, strain HOC1, stronger effect = lower value 1.01 | S. cerevisiae deletion strains, locus YKL009W, strain mrt4, stronger effect = lower value 0.989 | S. cerevisiae deletion strains, locus YKL068W, stronger effect = lower value 1.01 | S. cerevisiae deletion strains, locus YKL085W, strain MDH1 (second series), stronger effect = lower value 1 | S. cerevisiae deletion strains, locus YKL085W, strain MDH1, stronger effect = lower value 1 | S. cerevisiae deletion strains, locus YKL160W, strain elf1, stronger effect = lower value 1 | S. cerevisiae deletion strains, locus YKL190W, strain CNB1, stronger effect = lower value 1.01 | S. cerevisiae deletion strains, locus YKR001C, strain vps1, stronger effect = lower value 0.992 | S. cerevisiae deletion strains, locus YKR026C, strain gcn3, stronger effect = lower value 0.988 | S. cerevisiae deletion strains, locus YKR091W, strain srl3, stronger effect = lower value 0.985 | S. cerevisiae deletion strains, locus YLL001W, strain dnm1, stronger effect = lower value 0.979 | S. cerevisiae deletion strains, locus YLL026W, stronger effect = lower value 0.997 | S. cerevisiae deletion strains, locus YLL041C, strain sdh2, stronger effect = lower value 0.994 | S. cerevisiae deletion strains, locus YLR027C, strain aat2, stronger effect = lower value 0.989 | S. cerevisiae deletion strains, locus YLR039C, strain RIC1, stronger effect = lower value 1.01 | S. cerevisiae deletion strains, locus YLR058C, strain SHM2, stronger effect = lower value 0.99 | S. cerevisiae deletion strains, locus YLR102C, strain apc9, stronger effect = lower value 0.997 | S. cerevisiae deletion strains, locus YLR221C, strain rsa3, stronger effect = lower value 0.99 | S. cerevisiae deletion strains, locus YLR258W, strain gsy2, stronger effect = lower value 0.986 | S. cerevisiae deletion strains, locus YLR262C, strain YPT6 (second series), stronger effect = lower value 0.973 | S. cerevisiae deletion strains, locus YLR262C, strain YPT6, stronger effect = lower value 1.03 | S. cerevisiae deletion strains, locus YLR268W, strain sec22, stronger effect = lower value 0.979 | S. cerevisiae deletion strains, locus YLR320W, strain mms22, stronger effect = lower value 0.979 | S. cerevisiae deletion strains, locus YLR330W, strain CHS5, stronger effect = lower value 1.01 | S. cerevisiae deletion strains, locus YLR342W, strain FKS1 (second series), stronger effect = lower value 0.956 | S. cerevisiae deletion strains, locus YLR342W, strain FKS1, stronger effect = lower value 0.986 | S. cerevisiae deletion strains, locus YLR357W, strain rsc2, stronger effect = lower value 0.937 | S. cerevisiae deletion strains, locus YLR370C, strain arc18, stronger effect = lower value 0.989 | S. cerevisiae deletion strains, locus YLR371W, strain rom2, stronger effect = lower value 0.985 | S. cerevisiae deletion strains, locus YLR384C, strain iki3, stronger effect = lower value 0.974 | S. cerevisiae deletion strains, locus YLR418C, strain cdc73, stronger effect = lower value 0.949 | S. cerevisiae deletion strains, locus YML016C, strain PPZ1, stronger effect = lower value 0.999 | S. cerevisiae deletion strains, locus YML032C, strain rad52, stronger effect = lower value 0.973 | S. cerevisiae deletion strains, locus YML120C, strain ndi1, stronger effect = lower value 1 | S. cerevisiae deletion strains, locus YML124C, strain tub3, stronger effect = lower value 0.999 | S. cerevisiae deletion strains, locus YMR058W, strain fet3, stronger effect = lower value 0.984 | S. cerevisiae deletion strains, locus YMR078C, strain ctf18, stronger effect = lower value 0.999 | S. cerevisiae deletion strains, locus YMR125W, strain sto1, stronger effect = lower value 0.983 | S. cerevisiae deletion strains, locus YMR129W, stronger effect = lower value 1 | S. cerevisiae deletion strains, locus YMR205C, strain PFK2, stronger effect = lower value 0.978 | S. cerevisiae deletion strains, locus YMR223W, strain ubp8, stronger effect = lower value 0.982 | S. cerevisiae deletion strains, locus YMR231W, strain pep5, stronger effect = lower value 0.991 | S. cerevisiae deletion strains, locus YMR307W, strain GAS1, stronger effect = lower value 0.997 | S. cerevisiae deletion strains, locus YNL067W, strain RPL9B, stronger effect = lower value 1.02 | S. cerevisiae deletion strains, locus YNL071W, strain lat1, stronger effect = lower value 0.999 | S. cerevisiae deletion strains, locus YNL128W, strain TEP1, stronger effect = lower value 1.01 | S. cerevisiae deletion strains, locus YNL153C, strain GIM3, stronger effect = lower value 1.03 | S. cerevisiae deletion strains, locus YNL209W, strain ssb2, stronger effect = lower value 0.984 | S. cerevisiae deletion strains, locus YNL233W, strain BNI4, stronger effect = lower value 1.02 | S. cerevisiae deletion strains, locus YNL248C, strain rpa49, stronger effect = lower value 0.985 | S. cerevisiae deletion strains, locus YNL250W, strain rad50, stronger effect = lower value 0.972 | S. cerevisiae deletion strains, locus YNL271C, strain bni1, stronger effect = lower value 0.992 | S. cerevisiae deletion strains, locus YNL298W, strain CLA4, stronger effect = lower value 0.986 | S. cerevisiae deletion strains, locus YNL307C, strain MCK1, stronger effect = lower value 0.991 | S. cerevisiae deletion strains, locus YNL322C, strain KRE1 (second series), stronger effect = lower value 0.985 | S. cerevisiae deletion strains, locus YNL322C, strain KRE1, stronger effect = lower value 1 | S. cerevisiae deletion strains, locus YNR049C, strain mso1, stronger effect = lower value 0.975 | S. cerevisiae deletion strains, locus YNR052C, strain pop2, stronger effect = lower value 0.989 | S. cerevisiae deletion strains, locus YOL006C, strain TOP1, stronger effect = lower value 1.02 | S. cerevisiae deletion strains, locus YOL012C, strain htz1 0.724 | S. cerevisiae deletion strains, locus YOL147C, strain pex11, stronger effect = lower value 0.992 | S. cerevisiae deletion strains, locus YOR001W, strain rrp6, stronger effect = lower value 0.988 | S. cerevisiae deletion strains, locus YOR061W, strain CKA2, stronger effect = lower value 1 | S. cerevisiae deletion strains, locus YOR069W, strain VPS5, stronger effect = lower value 1 | S. cerevisiae deletion strains, locus YOR070C, strain gyp1, stronger effect = lower value 0.974 | S. cerevisiae deletion strains, locus YOR080W, strain dia2, stronger effect = lower value 0.971 | S. cerevisiae deletion strains, locus YOR083W, strain WHI5, stronger effect = lower value 0.974 | S. cerevisiae deletion strains, locus YOR106W, strain vam3, stronger effect = lower value 0.973 | S. cerevisiae deletion strains, locus YOR136W, strain idh2, stronger effect = lower value 0.998 | S. cerevisiae deletion strains, locus YOR144C, strain elg1, stronger effect = lower value 0.997 | S. cerevisiae deletion strains, locus YOR184W, strain ser1, stronger effect = lower value 0.983 | S. cerevisiae deletion strains, locus YOR265W, strain rbl2, stronger effect = lower value 1 | S. cerevisiae deletion strains, locus YOR270C, strain vph1, stronger effect = lower value 0.942 | S. cerevisiae deletion strains, locus YOR290C, strain snf2, stronger effect = lower value 0.991 | S. cerevisiae deletion strains, locus YOR316C, strain cot1, stronger effect = lower value 0.994 | S. cerevisiae deletion strains, locus YPL051W, strain arl3, stronger effect = lower value 0.983 | S. cerevisiae deletion strains, locus YPL055C, strain LGE1, stronger effect = lower value 1.03 | S. cerevisiae deletion strains, locus YPL078C, strain atp4, stronger effect = lower value 0.988 | S. cerevisiae deletion strains, locus YPL106C, strain sse1, stronger effect = lower value 0.939 | S. cerevisiae deletion strains, locus YPL240C, strain hsp82, stronger effect = lower value 0.992 | S. cerevisiae deletion strains, locus YPR119W, strain clb2, stronger effect = lower value 0.997 | S. cerevisiae deletion strains, locus YPR141C, strain kar3, stronger effect = lower value 1.01 | S. cerevisiae deletion strains, locus YPR163C, strain tif3, stronger effect = lower value 0.997 | S. cerevisiae deletion strains, locus YPR167C, strain met16, stronger effect = lower value 0.988 | S. cerevisiae deletion strains, strain wtn01, stronger effect = lower value 0.978 | S. cerevisiae strains, strain wild type, stronger effect = lower value 0.998
